PubChem BioAssay (NCI)
Values joined by “and” are separate entries in the source; they are usually repeats but may differ in a detail not shown here. Identical values can stand only once. The panel holds about 79,000 compounds, 15% with a hit somewhere; the sample as a whole holds those more often. Cut-off read from the data, not from the text of the source: active = growth inhibition above about 70%; inactive = the rest.

Key:
[1] = NCI Yeast Anticancer Drug Screen. Data for the rad50 strain (AID 155);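 note: 0% = growth of vehicle-only cultures of the same strain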; conditions: S. cerevisiae rad50 strain growth inhibition, stronger effect = higher value; at 50.0 µM unless noted
How it was run: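 Genetically altered yeast (DNA repair pathway); compound treatment; growth inhibition vs vehicle ctrl.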

[2] = NCI Yeast Anticancer Drug Screen. Data for the mec2-1 strain (AID 157); conditions: S. cerevisiae mec2-1 strain, stronger effect = higher value; at 50.0 µM unless noted
How it was run: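 Mutant yeast (mec2-1) grown with compound; growth inhibition relative to vehicle control reported.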

[3] = NCI Yeast Anticancer Drug Screen. Data for the sgs1 mgt1 strain (AID 161);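 note: 0% = growth of cultures given vehicle only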; conditions: S. cerevisiae sgs1 mgt1 strain, stronger effect = higher value; at 50.0 µM unless noted
How it was run: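 Yeast cells carrying a defined DNA-repair defect were exposed to test compounds. Growth inhibition was measured relative to vehicle-treated controls.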

[4] = NCI Yeast Anticancer Drug Screen. Data for the cln2 rad14 strain (AID 165);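 note: 0% = growth equal to vehicle treated cultures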; conditions: S. cerevisiae cln2 rad14 strain, stronger effect = higher value; at 50.0 µM unless noted
How it was run: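 Readout is yeast growth inhibition versus vehicle-treated controls, using a strain with cln2 and rad14 alterations exposed to compound.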

[5] = NCI Yeast Anticancer Drug Screen. Data for the bub3 strain (AID 167); conditions: S. cerevisiae bub3 mutant strain, stronger effect = higher value; at 50.0 µM unless noted
How it was run: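 Yeast carrying a defined mutation is treated with each compound, and growth is compared with that of vehicle-exposed cells to give inhibition.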

[6] = NCI Yeast Anticancer Drug Screen. Data for the mlh1 rad18 strain (AID 175); conditions: S. cerevisiae mlh1 rad18 strain growth inhibition, stronger effect = higher value; at 50.0 µM unless noted
How it was run: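 Genetically defined yeast (DNA repair-deficient) exposed to compounds; growth inhibition determined relative to vehicle.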

Measured: growth inhibition

CCCCOC(=O)C1CN2C=CC=NC2=NC1(C(F)(F)F)C(F)(F)F (stereo unspecified)
inactive: [1] -16.1% | [2] 27% | [3] 6.6% | [4] 0.95% | [5] 3.35% | [6] -43.1%

COC1OC(COC(=O)c2ccc([N+](=O)[O-])cc2)C2SC12 (stereo unspecified)
inactive: [1] 9.5% | [2] -9.1% | [3] 1.8% | [4] -27.6% | [5] 6.7% | [6] 2.65%

CCCCCCCOC(=O)C1(O)CCCCC1
inactive: [1] 6.1% | [2] 1.25% | [3] 6.65% | [4] 32.5% | [5] 16.8% | [6] -16.6%

CC1=C(C(=O)Nc2cc(=O)n(C)c(=O)n2C)C(c2cccc([N+](=O)[O-])c2)C(C(=O)Nc2cc(=O)n(C)c(=O)n2C)=C(C)N1
inactive: [1] 8.7% | [2] 32.1% | [3] 24.9% | [4] 21.9% | [5] 24.4% | [6] 41.8%

O=C(C(=C(I)I)c1ccccc1)c1ccccc1
inactive: [1] 7.7% | [2] -7.95% | [3] 25.1% | [4] -13.7% | [5] 13.6% | [6] -75.4%

Cc1ccc([N+](=O)[O-])cc1N1C(=O)c2ccccc2C1=O
inactive: [1] 14.5% | [2] -13.6% | [3] 12.6% | [4] 8.2% | [5] 13.6% | [6] 13.2%

CCCCCOC1OC(=O)C(Cl)=C1Cl (stereo unspecified)
inactive: [1] 65.3% | [2] 36.7% | [3] 63.2% | [4] 61.7% | [5] 54.8% | [6] 44%

S=C1NCN2CCN(CC2)CNC(=S)C(=S)NCN2CCN(CC2)CNC1=S
inactive: [1] 39.2% | [2] 40.6% | [3] 13% | [4] 55.8% | [5] 48.9% | [6] 57.6%

COC(=O)c1[nH]c(=O)c2ccc([N+](=O)[O-])cc2c1O
inactive: [1] -15.7% | [2] 0.15% | [3] -14.9% | [4] 16.1% | [5] -6.05% | [6] -0.4%

CCOc1ccc(N=Cc2ccc3cc(C)ccc3n2)cc1
inactive: [1] -9.95% | [2] -9.65% | [3] -2.4% | [4] 12.2% | [5] -1.8% | [6] -19.9%

COC1CCC2(C)C(CCC3C4CCC(OC(C)=O)C4(C)CCC32)O1 (stereo unspecified)
inactive: [1] 1.65% | [2] -9.55% | [3] -9.45% | [4] -6.7% | [5] -1.95% | [6] -14.8%

Cc1sc2ccccc2[n+]1CCC(=O)O
inactive: [1] -23.1% | [2] -14% | [3] -38.6% | [4] -72.8% | [5] -14.8% | [6] -7.65%

O=P1(O)c2ccccc2Nc2cc(C(F)(F)F)ccc21
inactive: [1] 24.1% | [2] -8.25% | [3] -9.8% | [4] 8.7% | [5] -9.85% | [6] -49.4%

Cn1cc2c([N+](=O)[O-])cccc2n1
inactive: [1] 5.35% | [2] 3.75% | [3] 14.7% | [4] -4.6% | [5] -0.9% | [6] 13.2%

O=CNC1c2ccccc2CCc2ccccc21
inactive: [1] -1.15% | [2] -12.9% | [3] -11.4% | [4] -2.45% | [5] -22.6% | [6] -5.85%

Cc1cc(O)cc(C)c1O
inactive: [1] 7.05% | [2] 5.45% | [3] 2.8% | [4] -23.4% | [5] -0.3% | [6] -7.75%

N#CCc1nc(-c2cc3ccc(O)cc3oc2=O)cs1
inactive: [1] 19.1% | [2] 8.45% | [3] -25.9% | [4] 2.8% | [5] -12.4% | [6] -40.8%

COc1cc2ccc3c4ccccc4cnc3c2cc1OC
inactive: [1] 8.1% | [2] 5.4% | [3] 0% | [4] 18.2% | [5] 13.7% | [6] 13.2%

CC(O[Si](C)(C)C)C1C=CC(C)n2c(=O)n(-c3ccccc3)c(=O)n21 (stereo unspecified)
inactive: [1] 4.65% | [2] -26.6% | [3] -34.3% | [4] -7.6% | [5] -55.6% | [6] -18.2%

O=C(c1ccccc1)C(c1ccccc1)C(Cl)c1ccccc1 (stereo unspecified)
inactive: [1] 21.4% | [2] 30.8% | [3] 31.4% | [4] 3% | [5] -3.2% | [6] 19%

CC1=CC(C)C(C(=O)OCC(C)C)C(C(=O)OCC(C)C)C1 (stereo unspecified)
inactive: [1] -13.2% | [2] -6% | [3] -5.1% | [4] 1.45% | [5] 23% | [6] -22.4%

O=C(Nc1cccc(Cl)c1)Oc1c([N+](=O)[O-])cc(Cl)cc1[N+](=O)[O-]
inactive: [1] 13.2% | [2] 6.75% | [3] 21.1% | [4] -12% | [5] 0.15% | [6] 28.3%

CCc1ccc2c(c1)C(O)(C#Cc1ccccc1)c1cc(CC)ccc1C2(O)C#Cc1ccccc1 (stereo unspecified)
inactive: [1] 37.5% | [2] 25.2% | [3] 45.5% | [4] 22.9% | [5] -4.8% | [6] 32.7%

O=C(CC1SC(=Nc2ccccc2Cl)NC1=O)Nc1ccc(Cl)cc1Cl (stereo unspecified)
inactive: [1] -9.8% | [2] -14.8% | [3] -15.9% | [4] 17.7% | [5] -6.55% | [6] 9.7%

Cc1ccc(S(=O)(=O)Nc2ccc([N+](=O)[O-])cc2-c2ccccc2)cc1
inactive: [1] -0.25% | [2] -9.2% | [3] 0.2% | [4] -1.15% | [5] 5.15% | [6] 4.2%

N=C(N)SCc1ccc(Oc2ccc(CSC(=N)N)cc2)cc1
inactive: [1] 0.4% | [2] 1.45% | [3] -4.5% | [4] 0.5% | [5] -2.4% | [6] 15.3%

O=C1c2cc(Cc3ccccc3)c(=O)c(Cc3ccccc3)cc2C(=O)c2cc(Cc3ccccc3)c(=O)c(Cc3ccccc3)cc21
inactive: [1] 23% | [2] -11.3% | [3] -11.3% | [4] -26% | [5] -6.35% | [6] 20.3%

CC(=C(C#N)C#N)c1csc2ccccc12
inactive: [1] 9.1% | [2] 14.8% | [3] -4.35% | [4] -34.5% | [5] -14.8% | [6] 21.9%

CNC(=O)Nc1c(C)cccc1C
inactive: [1] 0.05% | [2] 6.1% | [3] -0.2% | [4] -26.2% | [5] 0.05% | [6] 4.05%

COc1ccc(NC2Oc3cc4c(cc3C(c3cc(OC)c(O)c(OC)c3)C2C)OCO4)cc1 (stereo unspecified)
inactive: [1] 5.1% | [2] 0.1% | [3] -6.15% | [4] 2.65% | [5] 6.6% | [6] 4.8%

COc1ccc2c(c1)[n+](=O)c(C(=O)C/C(=N/NC(=O)C[N+](C)(C)C)C(=O)Nc1cccc(C)c1C)c(C)n2O
inactive: [1] -23.6% | [2] -2.25% | [3] -41% | [4] -5.5% | [5] 22.9% | [6] -13.9%

CC(C)NC(=O)c1ccc(Cl)cc1Cl
inactive: [1] 26.9% | [2] 27.9% | [3] 15.6% | [4] 10.9% | [5] 3.7% | [6] 12%

CCS(=O)(=O)/C=C/c1cccs1
inactive: [1] -9.1% | [2] -7.95% | [3] -8.65% | [4] -47.6% | [5] 4.8% | [6] -17.6%

O=C(OCC(OC(=O)c1ccccc1)C(OC(=O)c1ccccc1)C(OC(=O)c1ccccc1)c1cnn(-c2ccccc2)n1)c1ccccc1 (stereo unspecified)
inactive: [1] 0.55% and 30.4% | [2] 3.85% and 38.2% | [3] -6.45% and 58.4% | [4] -13.4% and 47.3% | [5] -0.85% and 42.1% | [6] 12.9% and 34.9%

O=C1CCCN(c2ccccc2)N1
inactive: [1] 24.4% | [2] 24.6% | [3] 3.3% | [4] 5.1% | [5] 31.9% | [6] -3.8%

Nc1ccccc1C1CCCCC1
inactive: [1] 32.1% | [2] -13.6% | [3] 52% | [4] -19.4% | [5] 3.95% | [6] 26.6%
